± gives the standard deviation.
Tested on: Streptococcus suis P1/7
Assay: percent growth relative to DMSO control; higher = less growth inhibition
Conditions: 10 µM; incubation time 18 h
Description: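 CLSI broth microdilution: 5x10^4 CFU of Streptococcus suis (strain P1/7 or HE06) incubated with 10 µM Pathogen Box compound in cation-adjusted Mueller Hinton broth, 37 °C, 5% CO2, 18 h. Growth read as OD600 and expressed as percent of the DMSO-treated control (100%); mean ± SD of three independent experiments.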

Compound	percent growth
CC1COC(Cn2cncn2)(c2ccc(Oc3ccc(Cl)cc3)cc2Cl)O1 (centres undefined)	82.9 ± 29%
CO/N=C(\C(=O)OC)c1ccccc1CO/N=C(\C)c1cccc(C(F)(F)F)c1	82 ± 16%
CC1(C)OB(O)c2ccc(C3=NOC(c4cc(Cl)c(F)c(Cl)c4)(C(F)(F)F)C3)cc21 (centres undefined)	0.819 ± 0.82%
Cc1nn(Cc2ccccc2)c(Cl)c1C(=O)NC1CCCCCC1	93.1 ± 26%
CCc1nn(C)c(C(=O)NCc2ccc(Oc3ccc(C)cc3)cc2)c1Cl	91.4 ± 28%
O=C1O[C@@H](COc2ccon2)CN1c1cc(F)c(C2=CCN(Cc3ccccc3)CC2)c(F)c1	-0.108 ± 0.19%
CO[C@@H]1CN(c2ccc(C#CC3(O)CN4CCC3CC4)c(Cc3ccccc3)n2)C[C@H]1O (some centres undefined)	124 ± 50%
Nc1c2c(nc3sc4c(c13)CCCC4)CCCC2	97.3 ± 30%
O=C1O[C@@H](CO)CN1c1cc(F)c(C2=CCN(Cc3ccccc3)CC2)c(F)c1	13.5 ± 23%
CC(C)(C)C(O)C(Oc1ccc(-c2ccccc2)cc1)n1cncn1 (centres undefined)	86.6 ± 29%
Cc1cccc(C(=O)Nc2ccnc(N(C)C3CCN(CC(C)C)CC3)c2)c1	67.9 ± 22%
Cc1cc(C2=NOC(c3cc(Cl)c(F)c(Cl)c3)(C(F)(F)F)C2)ccc1C(=O)NCc1ccc2c(c1)C(C)(C)OB2O (centres undefined)	61.5 ± 40%
Cc1nn(C)c(C)c1NS(=O)(=O)c1c(Cl)cc(-c2ccnc(N3CCNCC3)c2)cc1Cl	76.6 ± 7.2%
CO/C=C(/C(=O)OC)c1ccccc1Oc1cc(Oc2ccccc2C#N)ncn1	80.8 ± 20%

From the supplement of paper PMC7866885, “A novel bicyclic 2,4-diaminopyrimidine inhibitor of Streptococcus suis dihydrofolate reductase” (PeerJ, 2021)
